Compounds without any hit were thinned out: in the full panel of roughly 79,000, 15% have a hit. Activity calls are given as the source filed them. Rule as the data show it: active = growth inhibition above about 70%; inactive = the rest.
What was measured:
[1] = NCI Yeast Anticancer Drug Screen. Data for the rad50 strain (AID 155);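 also: 0% = growth of vehicle-only cultures of the same strain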; details: S. cerevisiae rad50 strain growth inhibition, stronger effect = higher value
In short: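 Genetically altered yeast (DNA repair pathway); compound treatment; growth inhibition vs vehicle ctrl.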

[2] = NCI Yeast Anticancer Drug Screen. Data for the mec2-1 strain (AID 157); details: S. cerevisiae mec2-1 strain, stronger effect = higher value
In short: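 Compounds were applied to mec2-1 yeast cells. Their growth was then compared with that of vehicle-treated cultures to give growth inhibition.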

[3] = NCI Yeast Anticancer Drug Screen. Data for the sgs1 mgt1 strain (AID 161);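 also: 0% = growth of cultures given vehicle only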; details: S. cerevisiae sgs1 mgt1 strain, stronger effect = higher value
In short: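 Percent growth inhibition was derived by comparing compound-exposed mutant yeast with vehicle-exposed cultures. The strain carries alterations in DNA damage repair.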

[4] = NCI Yeast Anticancer Drug Screen. Data for the cln2 rad14 strain (AID 165);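 also: 0% = growth equal to vehicle treated cultures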; details: S. cerevisiae cln2 rad14 strain, stronger effect = higher value
In short: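 Strain: cln2 rad14 yeast, altered in cell cycle control and DNA damage repair. Read-out: growth inhibition vs vehicle.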

[5] = NCI Yeast Anticancer Drug Screen. Data for the bub3 strain (AID 167); details: S. cerevisiae bub3 mutant strain, stronger effect = higher value
In short: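 Yeast carrying a defined mutation is treated with each compound, and growth is compared with that of vehicle-exposed cells to give inhibition.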

[6] = NCI Yeast Anticancer Drug Screen. Data for the mlh1 rad18 strain (AID 175); details: S. cerevisiae mlh1 rad18 strain growth inhibition, stronger effect = higher value
In short: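 A repair-deficient yeast strain is exposed to test compound, and growth is scored relative to vehicle-treated controls.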

[7] = at 5.0 µM (retest, dose inferred, filed as 0.5)
[8] = at 50.0 µM (retest, dose inferred, filed as 5.0)

Measured: growth inhibition

Cc1cc(NCCCCCCNc2cc(C)nc3cc(N(C)C)ccc23)c2ccc(N(C)C)cc2n1
active: [1]; [8] 90% | [2]; [8] 96% | [2]; at 50.0 µM 85.2% | [3]; [8] 95% | [4]; [8] 79% | [5]; [8] 96% | [6]; [8] 92%
inactive: [1]; [7] 11% | [1]; at 50.0 µM 68.5% | [2]; [7] 0% | [3]; [7] 9% | [3]; at 50.0 µM 26.7% | [4]; [7] 8% | [4]; at 50.0 µM 13% | [5]; [7] -7% | [5]; at 50.0 µM 1.15% | [6]; [7] 7% | [6]; at 50.0 µM 7.45%

S=c1[nH]c2c(-c3ccccc3)cccc2s1
active: [1]; [8] 74% | [2]; at 50.0 µM 76.9% | [3]; [8] 78% | [3]; at 50.0 µM 86.2% | [6]; at 50.0 µM 87.5%
inactive: [1]; [7] -4% | [1]; at 50.0 µM 62.1% | [2]; [7] -6% | [2]; [8] 62% | [3]; [7] 12% | [4]; [7] -16% | [4]; [8] 41% | [4]; at 50.0 µM 60.5% | [5]; [7] -20% | [5]; [8] 44% | [5]; at 50.0 µM 53.8% | [6]; [7] 1% | [6]; [8] 65%

O=C1NC(=S)S/C1=C\c1cc(Cl)ccc1O
inactive: [1]; [7] 4% | [1]; [8] -7% | [1]; at 50.0 µM 2.85% | [2]; [7] -4% | [2]; [8] -6% | [2]; at 50.0 µM 15.7% | [3]; [7] -1% | [3]; [8] 4% | [3]; at 50.0 µM 60.5% | [4]; [7] -7% | [4]; [8] -18% | [4]; at 50.0 µM -22.4% | [5]; [7] -7% | [5]; [8] -14% | [5]; at 50.0 µM -4.2% | [6]; [7] -5% | [6]; [8] -6% | [6]; at 50.0 µM 3.05%

COc1ccccc1NC(=O)/C(=C/c1ccccc1)C(C)=O
inactive: [1]; [7] -1% | [1]; [8] 12% | [1]; at 50.0 µM 48.6% | [2]; [7] -2% | [2]; [8] -2% | [2]; at 50.0 µM -3.05% | [3]; [7] 11% | [3]; [8] 12% | [3]; at 50.0 µM 16.7% | [4]; [7] 1% | [4]; [8] 21% | [4]; at 50.0 µM 49.1% | [5]; [7] -2% | [5]; [8] 25% | [5]; at 50.0 µM -4.75% | [6]; [7] 3% | [6]; [8] 26% | [6]; at 50.0 µM 66.5%

C[N+](C)(CCO)Cc1ccccc1
inactive: [1]; [7] -4% | [1]; [8] 10% | [1]; at 50.0 µM -19.4% | [2]; [7] 1% | [2]; [8] 0% | [2]; at 50.0 µM 1.6% | [3]; [7] -5% | [3]; [8] -37% | [3]; at 50.0 µM 11.2% | [4]; [7] -1% | [4]; [8] 2% | [4]; at 50.0 µM -30.6% | [5]; [7] 8% | [5]; [8] 39%
active: [5]; at 50.0 µM 74.2%

O=C1CN(CCN2CCOCC2)CC(=O)N2CCCCN12
inactive: [1]; [7] 1% | [1]; [8] -1% | [1]; at 50.0 µM 3.3% | [2]; [7] -2% | [2]; [8] -1% | [2]; at 50.0 µM 2.55% | [3]; [7] 3% | [3]; [8] 7% | [3]; at 50.0 µM 32.6% | [4]; [7] -8% | [4]; [8] 2% | [4]; at 50.0 µM 11.6% | [5]; [7] -6% | [5]; [8] -3% | [5]; at 50.0 µM 5.7% | [6]; [7] -1% | [6]; [8] -2% | [6]; at 50.0 µM 1.45%

CC(=O)C(C(C)=O)C1C=CC=CC=C1
inactive: [1]; [7] -149% | [2]; [7] -42% | [3]; [7] -59% | [4]; [7] -59% | [5]; [7] -73%
active: [1]; [8] 93% | [1]; at 50.0 µM 97% | [2]; [8] 87% | [2]; at 50.0 µM 92.5% | [3]; [8] 90% | [3]; at 50.0 µM 91.8% | [4]; [8] 77% | [4]; at 50.0 µM 80% | [5]; [8] 86% | [5]; at 50.0 µM 92.5%

NC(=O)c1ncn(C2OC(CO)C(O)C2O)c1O (stereo not drawn)
inactive: [1]; [7] 20% | [1]; [8] 6% | [1]; at 50.0 µM -7.65% | [2]; [7] -9% | [2]; [8] -10% | [2]; at 50.0 µM -11.4% | [3]; [7] -3% | [3]; [8] 7% | [3]; at 50.0 µM 11.3% | [4]; [7] 13% | [4]; [8] 10% | [4]; at 50.0 µM 4% | [5]; [7] 1% | [5]; [8] 32% | [5]; at 50.0 µM -7.85% | [6]; [7] 2% | [6]; [8] -4% | [6]; at 50.0 µM -47.8%

Nc1cc(=O)[nH]c(=S)[nH]1.[Pd]
inactive: [1]; [7] 0% | [1]; [8] -4% | [1]; at 50.0 µM 20% | [2]; [7] 4% | [2]; [8] 5% | [2]; at 50.0 µM 18.6% | [3]; [7] 5% | [3]; [8] 6% | [3]; at 50.0 µM 13.3% | [4]; [7] 0% | [4]; [8] 36% | [5]; [7] 3% | [5]; [8] 13% | [5]; at 50.0 µM -4.45%
active: [4]; at 50.0 µM 71%

O=NN(CCCl)C(=O)NCCSSCCNC(=O)N(CCCl)N=O (tested in a mixture with another compound)
active: [3]; [8] 77%
inactive: [1]; [7] 29% | [1]; [8] 62% | [1]; at 50.0 µM 36.1% | [2]; [7] 20% | [2]; [8] 39% | [2]; at 50.0 µM 38.6% | [3]; [7] 40% | [3]; at 50.0 µM 59.1% | [4]; [7] 14% | [4]; [8] 29% | [4]; at 50.0 µM 21.6% | [5]; [7] 30% | [5]; [8] 38% | [5]; at 50.0 µM 14.2%
